Data published in PubChem BioAssay AID1159580 (chemical genetic matrix, 2015).
Where “and” joins values, the source holds several entries; their conditions need not be identical. Equal entries are not always repeated. Among all 5,500 compounds or so, about 2,000 (36%) were called active. About 18% were inconclusive and are not listed. The list shows a part of the results. A number with no mark means an inactive call. No stated cut-off is given here; in the data, active means normalized growth mostly below about 0.91 (no sharp cut-off); inconclusive means no clear call, values can overlap the other calls; inactive means mostly above about 0.92.

Test: chemical genetic growth profiling, strain panel (AID 1159580);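 further: tested at 20 µM; growth read once vehicle control cultures reached saturation at 30 °C; 1 = growth at the plate median or of vehicle wells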
Conditions: S. cerevisiae deletion strains, growth OD

ClC(Cl)=C(c1ccc(Cl)cc1)c1ccc(Cl)cc1
normalized growth (locus YAL013W, strain DEP1, stronger effect = lower value): 0.976
normalized growth (locus YAL021C, strain ccr4, stronger effect = lower value): 0.995
normalized growth (locus YAL026C, strain drs2, stronger effect = lower value): 0.999
normalized growth (locus YAL030W, strain snc1, stronger effect = lower value): 0.982
normalized growth (locus YBL061C, strain skt5, stronger effect = lower value): 0.985
normalized growth (locus YBR009C, strain hhf1, stronger effect = lower value): 0.987
normalized growth (locus YBR021W, strain FUR4, stronger effect = lower value): 1
normalized growth (locus YBR023C, strain chs3, stronger effect = lower value): 0.983
normalized growth (locus YBR171W, strain sec66, stronger effect = lower value): 0.986
normalized growth (locus YBR229C, strain ROT2, stronger effect = lower value): 0.957
normalized growth (locus YBR231C, strain swc5, stronger effect = lower value): 0.976
normalized growth (locus YBR279W, strain paf1, stronger effect = lower value): 0.994
normalized growth (locus YCL011C, strain gbp2, stronger effect = lower value): 1
normalized growth (locus YCL016C, strain dcc1, stronger effect = lower value): 0.993
normalized growth (locus YCL029C, strain bik1, stronger effect = lower value): 0.941
normalized growth (locus YCL061C, strain MRC1, stronger effect = lower value): 0.983
normalized growth (locus YCL069W, strain vba3, stronger effect = lower value): 0.995
normalized growth (locus YCR088W, strain abp1, stronger effect = lower value): 0.998
normalized growth (locus YDL005C, strain med2, stronger effect = lower value): 0.979
normalized growth (locus YDL035C, strain GPR1, stronger effect = lower value): 0.971
normalized growth (locus YDL040C, strain nat1, stronger effect = lower value): 0.994
normalized growth (locus YDL074C, strain BRE1, stronger effect = lower value): 1.04
normalized growth (locus YDL101C, strain DUN1, stronger effect = lower value): 0.948
normalized growth (locus YDL134C, strain PPH21, stronger effect = lower value): 0.967
normalized growth (locus YDL185W, strain tfp1, stronger effect = lower value): 0.964
normalized growth (locus YDL192W, strain arf1, stronger effect = lower value): 0.958
normalized growth (locus YDR001C, strain nth1, stronger effect = lower value): 0.998
normalized growth (locus YDR069C, strain doa4, stronger effect = lower value): 0.985
normalized growth (locus YDR101C, strain arx1, stronger effect = lower value): 0.963
normalized growth (locus YDR137W, strain rgp1, stronger effect = lower value): 1.04
normalized growth (locus YDR150W, strain NUM1, stronger effect = lower value): 0.945
normalized growth (locus YDR159W, strain sac3, stronger effect = lower value): 0.986
normalized growth (locus YDR162C, strain NBP2, stronger effect = lower value): 0.95
normalized growth (locus YDR195W, strain ref2): 1
normalized growth (locus YDR297W, strain sur2, stronger effect = lower value): 0.995
normalized growth (locus YDR318W, strain mcm21, stronger effect = lower value): 0.961
normalized growth (locus YDR334W, strain swr1, stronger effect = lower value): 0.986
normalized growth (locus YDR335W, strain msn5, stronger effect = lower value): 0.992
normalized growth (locus YDR388W, stronger effect = lower value): 0.949
normalized growth (locus YDR392W, strain spt3, stronger effect = lower value): 0.967
normalized growth (locus YDR502C, strain sam2, stronger effect = lower value): 0.95
normalized growth (locus YEL003W, strain gim4, stronger effect = lower value): 0.997
normalized growth (locus YEL037C, strain rad23, stronger effect = lower value): 1.01
normalized growth (locus YEL061C, strain CIN8 (second series), stronger effect = lower value): 0.996
normalized growth (locus YEL061C, strain CIN8, stronger effect = lower value): 0.966
normalized growth (locus YER015W, strain faa2, stronger effect = lower value): 0.983
normalized growth (locus YER016W, strain bim1, stronger effect = lower value): 1
normalized growth (locus YER110C, stronger effect = lower value): 0.946
normalized growth (locus YER111C, strain swi4, stronger effect = lower value): 0.991
normalized growth (locus YER155C, strain BEM2 (second series), stronger effect = lower value): 0.983
normalized growth (locus YER155C, strain BEM2, stronger effect = lower value): 0.927
normalized growth (locus YER167W, strain BCK2, stronger effect = lower value): 0.887 (active)
normalized growth (locus YFR010W, strain ubp6, stronger effect = lower value): 0.989
normalized growth (locus YGL078C, strain dbp3, stronger effect = lower value): 0.951
normalized growth (locus YGL086W, strain mad1, stronger effect = lower value): 0.955
normalized growth (locus YGL167C, strain pmr1, stronger effect = lower value): 0.994
normalized growth (locus YGL173C, strain kem1, stronger effect = lower value): 0.994
normalized growth (locus YGL227W, strain vid30, stronger effect = lower value): 0.995
normalized growth (locus YGL240W, strain doc1, stronger effect = lower value): 0.991
normalized growth (locus YGL248W, strain PDE1, stronger effect = lower value): 0.959
normalized growth (locus YGL253W, strain hxk2, stronger effect = lower value): 0.993
normalized growth (locus YGR078C, strain PAC10, stronger effect = lower value): 0.974
normalized growth (locus YGR135W, strain pre9, stronger effect = lower value): 0.966
normalized growth (locus YGR229C, strain SMI1, stronger effect = lower value): 0.998
normalized growth (locus YGR252W, strain gcn5, stronger effect = lower value): 1.03
normalized growth (locus YHR013C, strain ard1, stronger effect = lower value): 0.998
normalized growth (locus YHR027C, strain rpn1, stronger effect = lower value): 0.989
normalized growth (locus YHR030C, strain SLT2, stronger effect = lower value): 0.95 and 1.05
normalized growth (locus YHR079C, strain IRE1 (second series), stronger effect = lower value): 0.951
normalized growth (locus YHR079C, strain IRE1, stronger effect = lower value): 1.03
normalized growth (locus YHR094C, strain hxt1, stronger effect = lower value): 0.948
normalized growth (locus YHR129C, strain ARP1, stronger effect = lower value): 0.963
normalized growth (locus YHR142W, strain chs7, stronger effect = lower value): 0.986
normalized growth (locus YHR200W, strain rpn10, stronger effect = lower value): 0.951
normalized growth (locus YIL066C, strain RNR3, stronger effect = lower value): 0.929
normalized growth (locus YIL073C, strain SPO22, stronger effect = lower value): 0.941
normalized growth (locus YIL125W, strain kgd1, stronger effect = lower value): 0.948
normalized growth (locus YIR030C, strain dcg1, stronger effect = lower value): 0.944
normalized growth (locus YJL092W, strain hpr5, stronger effect = lower value): 0.999
normalized growth (locus YJL095W, strain BCK1 (second series), stronger effect = lower value): 0.995
normalized growth (locus YJL095W, strain BCK1, stronger effect = lower value): 0.961 and 1.05
normalized growth (locus YJL115W, strain asf1, stronger effect = lower value): 0.991
normalized growth (locus YJL129C, strain trk1, stronger effect = lower value): 0.964
normalized growth (locus YJL134W, strain LCB3, stronger effect = lower value): 0.961
normalized growth (locus YJL154C, strain vps35, stronger effect = lower value): 0.998
normalized growth (locus YJL164C, strain tpk1, stronger effect = lower value): 0.979
normalized growth (locus YJL166W, strain qcr8, stronger effect = lower value): 0.975
normalized growth (locus YJL168C, strain set2, stronger effect = lower value): 0.949
normalized growth (locus YJL187C, strain SWE1 (second series), stronger effect = lower value): 0.958
normalized growth (locus YJL187C, strain SWE1, stronger effect = lower value): 0.995
normalized growth (locus YJR043C, strain POL32, stronger effect = lower value): 0.966
normalized growth (locus YJR066W, strain TOR1, stronger effect = lower value): 0.975
